The record followed here is PubChem BioAssay (Tox21).

Records with an inconclusive call do not appear. The source made the active and inactive calls. Calls follow the shape of the full dose curve.

This test is described as follows: qHTS assay to identify small molecule agonists or antagonists of the thyroid stimulating hormone receptor (TSHR) signaling pathway - wild type cell line counter screen (AID 1259384). Particulars: HEK293 wild type, cAMP HTRF counter-screen; series mostly up to 92.4 µM. The text has this: U.S. Tox21 Program National Center for Advancing Translational Sciences [NCATS] NIH Chemical Genomics Center [NCGC] U.S. Environmental Protection Agency [EPA] National Institutes of Environmental Health Sciences [NIEHS] National Toxicology Program [NTP] U.S. Food and Drug Administration [FDA] Tox21 Assay Overview: TSHR is the receptor for thyrotropin (thyroid stimulating hormone or TSH), a member of the glycoprotein hormone family. TSH is released by the anterior pituitary gland and is the main regulator of thyroid gland growth and development. Upon binding circulating thyrotropin, a G-protein signal cascade activates adenylyl cyclase and […] cAMP concentration is increased. cAMP is a key second messenger involved extensively in cellular signal transduction pathways associated with the majority of G-protein coupled receptors (GPCRs). The activation of these GPCRs by neurotransmitters, lipids, nucleotides, peptides and hormones results in the activation or the inhibition of plasma membrane-bound adenylate cyclase through heterotrimeric G-proteins. A cell-based TSHR-Hek293 assay can be used to identify TSHR agonists. To eliminate the false positive compounds identified from screening a cell-based TSHR-Hek293 cell line, cAMP assay in a wild type Hek293 cells was used as a counter screening.
Tox21 Assay Protocol Summary: Hek293 cells (wild type) were dispensed at 800 cells/4 uL/well in 1536-well white plates using a Multidrop dispenser. After the assay plates were incubated at a 37 C/5% CO2 incubator for 18 hrs, 23 nL of compounds dissolved in DMSO, positive controls or DMSO only was transferred to the assay plate by a pin tool, followed by 1 ul medium containing Ro20-1724. After 30 min of incubation at room temperature, 2.5 ul/well of cAMP-d2 and 2.5 ul/well of anti-cAMP-cryptate were added respectively into the assay plates using a Flying Reagent Dispenser. The plates were incubated at room temperature for 1 hr. The fluorescence intensity in the plates was measured using an Envision plate reader. Each test compound was measured at 15 concentrations and in triplicates.
For orientation: In qHTS, concentration-response curves come from the screen itself.
Turning to `O=P(O)(O)CN(CP(=O)(O)O)CP(=O)(O)O`, the call was inactive.
On to `CON(C)C(=O)Nc1ccc(Br)cc1`, for which the result was inactive.
Consider `c1cncc([C@@H]2CCCCN2)c1`, for which the compound was classed as inactive.
On to `CCSC(=O)Cl`, for which the call was inactive.
In the case of `CCOC1Oc2ccc(OS(C)(=O)=O)cc2C1(C)C` (stereo not given), the outcome was inactive.
Consider `CCCCS(=O)(=O)Cl`, for which the compound was classed as inactive.
The value for `O=C(NC(=O)c1c(F)cccc1F)Nc1cc(Cl)c(F)c(Cl)c1F` was “inactive”; that for `C[N+]1(C)CCCCC1` was “inactive”; that for `OP(O)c1ccccc1` was “inactive”.
Consider `CCOC(=O)N(C)N=O`, for which the compound was called inactive.
Then `CC(Cc1ccccc1)NCCn1cnc2c1c(=O)n(C)c(=O)n2C` (stereo not given), with “inactive”; and `CCC(=O)c1ccc(Cl)cc1`, with “inactive”; and `Cc1ccc(Cl)c(O)c1`, with “inactive”.
Turning to `CN1C(=O)COc2c(C(=O)NC3CN4CCC3CC4)cc(Cl)cc21` (stereo not given), the compound was classed as inactive.
With `C#CCOC(=O)/C=C(C)/C=C/CC(C)CCCC(C)C` (stereo not given), the result was inactive.
For the compound `Cc1cc(OC(=O)N(C)C)nn1C(=O)N(C)C`, the call was inactive.
As for `CC(O)CCl` (stereo not given), the compound was called inactive.
For the compound `C=CCc1cc(OC)c2c(c1)OCO2`, the compound was classed as inactive.
`O=[N+]([O-])c1cccc(CCl)c1`: the compound was called inactive.
As for `CCOC(=O)c1ncn2c1CN(C)C(=O)c1c(I)cccc1-2`, the compound was classed as inactive.
The value for `COP(=O)(O)OC` was “inactive”.
Take `c1ccc2c(c1)CCNC2`: the call was inactive.
The value for `ClCCN1CCCC1` was “inactive”.
For `CC(C)N(Cc1ccccc1)C(=O)C(C)(C)C`, the result was inactive.
As for `CC(Cc1ccccc1)NCCCCl` (stereo not given), the outcome was inactive.
Regarding `Clc1nc(Cl)nc(Nc2ccccc2Cl)n1`, the result was inactive.
On to `NNC(N)=O`, for which the result was inactive.
Then `CC(=NC#N)N(C)Cc1ccc(Cl)nc1`, with “inactive”; and `CCC1(CC)C(=O)C=CNC1=O`, with “inactive”; and `CN(C)CCN(C)C`, with “inactive”.
Consider `O=C(Cl)OCc1ccccc1`, for which the compound was called inactive.
As to `NCCOS(=O)(=O)O`, the compound was classed as inactive.
In the case of `NC(=O)CS(=O)C(c1ccccc1)c1ccccc1` (stereo not given), the outcome was inactive.
With `C/C(=N\NC(=O)Nc1cc(F)cc(F)c1)c1ncccc1C(=O)O`, the result was inactive.
On to `N#CC(Br)(Br)C(N)=O`, for which the result was inactive.
Then `CC[C@H](O)C(C[C@H](C)N(C)C)(c1ccccc1)c1ccccc1`, with “inactive”; and `COC1=CC(=O)O[C@@H](/C=C/c2ccccc2)C1`, with “inactive”.
The value for `CCOC(=O)NC(C)(C)Cc1ccc(Cl)cc1` was “inactive”; that for `CCC1(c2cccc(O)c2)CCCCN(C)C1` (stereo not given) was “inactive”.
Then `CS(=O)(=O)Cl`, with “inactive”.
